We go through seven compounds from PubChem BioAssay (NCI).

Among the test systems are NCI-H23 lung; NCI-H226 lung; NCI-H322M lung; HOP-62 NSCLC; NCI-H460 lung; HOP-92 NSCLC; NCI-H522 lung; A549/ATCC NSCLC; 786-0 renal; COLO 205 colon; DU-145 prostate; K-562 leukemia; MALME-3M melanoma; MDA-MB-231 breast; RXF 393 renal; SF-268 CNS; SF-295 CNS; SF-539 CNS; UACC-257 melanoma; M14 melanoma.
Assay in all cases: NCI-60 one-dose screen, 48 h (100 = growth as untreated, 0 = no growth, -100 = all killed)
Holding throughout (settings): 10 µM unless noted

Compounds without any hit were thinned out: in the full panel of roughly 83,000, 20% have a hit.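 Growth was measured after 48 h exposure to one concentration of compound in 96-well plates. Values under 10 count as active.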 A number with no mark means an inactive call. The source made the active and inactive calls.

As for `COc1ccc2[nH]c3nc4cnccc4cc3c2c1`, the growth was 95.2% in the test with NCI-H23 lung; 111% with NCI-H226 lung; 105% with NCI-H322M lung; 96.3% with HOP-62 NSCLC; 103% with NCI-H460 lung; 139% with HOP-92 NSCLC. Also, the growth in the test with NCI-H522 lung was 87.3%; with A549/ATCC NSCLC, 99.6%; in the test on 786-0 renal, 104%; in the test on COLO 205 colon, 111%; with DU-145 prostate, 101%; with K-562 leukemia, 111%. In addition, the growth in the test with MALME-3M melanoma was 108%; with MDA-MB-231 breast, 109%; in the test with RXF 393 renal, 123%; in the test with SF-268 CNS, 106%; in the test with SF-295 CNS, 114%; with SF-539 CNS, 102%. Also, the growth was 122% in the test with UACC-257 melanoma and 102% in the test with M14 melanoma.
For `CCc1ccc(OCc2ccccc2C(=O)Nc2ccc3nc(C)cc(N)c3c2)cc1`, the growth with NCI-H23 lung is -73.2% (active); in the test with NCI-H226 lung, -45.8% (active); with NCI-H322M lung, -92.9% (active); with HOP-62 NSCLC, -78.6% (active); in the test on NCI-H460 lung, -67.6% (active); in the test on HOP-92 NSCLC, -87.2% (active). Also, the growth is -84.5% (active) with NCI-H522 lung; -73.6% (active) in the test on A549/ATCC NSCLC; -88.9% (active) in the test with 786-0 renal; -79% (active) with COLO 205 colon; -96.3% (active) with DU-145 prostate; -68% (active) in the test with K-562 leukemia. Also, the growth was -86.4% (active) in the test on MALME-3M melanoma; -82.4% (active) with MDA-MB-231 breast; -84.5% (active) in the test with RXF 393 renal; -82.5% (active) in the test with SF-268 CNS; -92% (active) in the test on SF-295 CNS; -97.5% (active) in the test on SF-539 CNS. In addition, the growth in the test with UACC-257 melanoma was -79.7% (active); with M14 melanoma, -93.6% (active).
`C=C1C(=O)O[C@H]2[C@H]1CC/C(C=Nc1c(N)cc(C(F)(F)F)cc1Br)=C\CC[C@@]1(C)O[C@@H]21`: the growth in the test with NCI-H23 lung was 30%; in the test with NCI-H226 lung, 38.3%; with NCI-H322M lung it was 77.8%; with HOP-62 NSCLC, 52%; with NCI-H460 lung it was 26.7%; in the test on HOP-92 NSCLC, -15.5% (active). The growth in the test on NCI-H522 lung is -68% (active); in the test on A549/ATCC NSCLC, 58%; in the test with 786-0 renal, -41.8% (active); in the test with COLO 205 colon it was -52.1% (active); in the test on DU-145 prostate it was 19.3%; in the test on K-562 leukemia it was -8.9% (active). Besides, the growth in the test on MALME-3M melanoma was -8.38% (active); in the test with MDA-MB-231 breast it was -16% (active); in the test with RXF 393 renal, -63.4% (active); in the test on SF-268 CNS it was 27.6%; in the test on SF-295 CNS it was 83.3%; in the test on SF-539 CNS, 18.6%. Further, the growth in the test with UACC-257 melanoma is 34%; with M14 melanoma it was -46.3% (active).
As to `C=C(C)[C@@H]1CCC=C2CC[C@]3(C)[C@H](CC[C@@H]4[C@@]5(C)CCCNC(C)(C)[C@@H]5CC[C@]43C)[C@H]21`, the growth in the test on NCI-H23 lung was 66.5%; with NCI-H226 lung it was 104%; with NCI-H322M lung, 33.7%; with HOP-62 NSCLC, 77.8%; in the test with NCI-H460 lung it was -24.6% (active); in the test on HOP-92 NSCLC it was 79.2%. The growth was 66.7% with NCI-H522 lung; 13% in the test on A549/ATCC NSCLC; -5.34% (active) with 786-0 renal; -43.6% (active) in the test with COLO 205 colon; 18.6% with DU-145 prostate; -0.754% (active) in the test on K-562 leukemia. For the same compound, the growth is 38% in the test with MALME-3M melanoma; -6.11% (active) in the test with MDA-MB-231 breast; 47.6% in the test with RXF 393 renal; 93.1% in the test with SF-268 CNS; 72.5% in the test with SF-295 CNS; 84.8% in the test on SF-539 CNS. Further, the growth in the test with UACC-257 melanoma was 83%; in the test with M14 melanoma, 34.6%.
For `NS(=O)(=O)c1ccc(-n2ncc(NC(=O)Nc3ccc(S(=O)(=O)Nc4nccs4)cc3)c2-c2ccccc2)cc1`, the growth in the test on NCI-H23 lung was 106%; in the test on NCI-H226 lung, 104%; in the test with NCI-H322M lung it was 106%; in the test on HOP-62 NSCLC, 94.4%; with NCI-H460 lung it was 108%; with HOP-92 NSCLC it was 106%. Moreover, the growth was 98.4% with NCI-H522 lung; 98.5% with A549/ATCC NSCLC; 95.6% in the test with 786-0 renal; 108% in the test on COLO 205 colon; 109% in the test on DU-145 prostate; 96.1% in the test with K-562 leukemia. In addition, the growth is 97.2% in the test on MALME-3M melanoma; 112% in the test on MDA-MB-231 breast; 120% with RXF 393 renal; 101% in the test with SF-268 CNS; 99.3% in the test with SF-295 CNS; 98.2% in the test on SF-539 CNS. In addition, the growth with UACC-257 melanoma was 104%; with M14 melanoma, 95.8%.
On to `Cc1cc(O)cc(O)c1N=NC1=NCCS1`, for which the growth in the test on NCI-H23 lung was 98%; with NCI-H226 lung, 117%; in the test with NCI-H322M lung it was 97.8%; in the test with HOP-62 NSCLC, 95.7%; with NCI-H460 lung, 115%; with HOP-92 NSCLC, 109%. For the same compound, the growth in the test with NCI-H522 lung was 90.3%; with A549/ATCC NSCLC, 101%; in the test with 786-0 renal it was 96.6%; with COLO 205 colon it was 100%; in the test on DU-145 prostate, 103%; with K-562 leukemia, 89.7%. For the same compound, the growth in the test with MALME-3M melanoma was 94.3%; in the test on MDA-MB-231 breast, 97.1%; in the test on RXF 393 renal it was 123%; with SF-268 CNS it was 94.6%; in the test on SF-295 CNS, 101%; with SF-539 CNS, 100%. The growth with UACC-257 melanoma is 101%; in the test on M14 melanoma it was 98%.
Regarding `C#CCOC(=O)[C@]1(C)CCC[C@]2(C)[C@H]3C[C@H]4C(C(C)C)=C[C@]3(CC[C@H]21)[C@@H]1C(=O)CCC(=O)[C@@H]14`, the growth in the test on NCI-H23 lung is 84.1%; in the test with NCI-H226 lung, 85.9%; with NCI-H322M lung, 102%; in the test on HOP-62 NSCLC, 80.1%; in the test with NCI-H460 lung, 90.9%; in the test with HOP-92 NSCLC, 54%. In addition, the growth is 63.7% in the test with NCI-H522 lung; 76.9% with A549/ATCC NSCLC; 88.5% in the test with 786-0 renal; 105% in the test on COLO 205 colon; 102% in the test on DU-145 prostate; 77.2% in the test with K-562 leukemia. For the same compound, the growth in the test with MALME-3M melanoma is 110%; with MDA-MB-231 breast, 74.6%; in the test with RXF 393 renal it was 86%; in the test with SF-268 CNS, 99.2%; with SF-295 CNS, 83.7%; in the test with SF-539 CNS it was 84%. The growth in the test with UACC-257 melanoma is 92.3%; with M14 melanoma, 91.9%.
